Test results reported in PubChem BioAssay (Tox21).
Inconclusive results are not listed. Unmarked numbers belong to inactive results. Active and inactive are the calls of the source. The call rests on the fitted dose curve; in most records, active means well fitted cell-killing curve with a large enough effect in the repeat runs; inconclusive means weak or mixed curves; inactive means no such curve, though single readings can be large or run the other way.

assay: qHTS assay for identifying genotoxic compounds that show differential cytotoxicity against isogenic chicken DT40 cell lines with known DNA damage response pathways - Rad54/Ku70 mutant cell line (AID 743015); conditions: DT40 Rad54/Ku70 mutant viability, CellTiter-Glo, 40 h; series mostly up to 66.8 µM; activity change, negative = cytotoxicity: at the top concentration; further: nearly all actives have a fitted effect of over 60% in size
Source text: National Center for Advancing Translational Sciences [NCATS]
NIH Chemical Genomics Center [NCGC]
U.S. Environmental Protection Agency [EPA]
National Institutes of Environmental Health Sciences [NIEHS]
National Toxicology Program [NTP]
U.S. Food and Drug Administration [FDA]
DNA repair pathways play a critical role in cellular homeostasis by repairing DNA damage induced by endogenous processes and xenobiotics. Isogenic chicken DT40 cell lines deficient in different DNA repair pathways can be used to identify genotoxic compounds and aid in characterizing the nature of the DNA damage induced. Two DNA repair-deficient cell lines with disrupted genes, Rad54/Ku70 or Rev3, were used to screen the Tox21 10K compound library. Possible genotoxicity was based on the presence of a significant increase in cytotoxicity in one or more of the DNA repair-deficient cell lines compared to that observed in the parental DNA repair-proficient cell line. CellTiter Glo viability assay (Promega, Madison, WI) was used to measure cell viability in these cells after compound treatment. This assay includes the data from the Rad54/Ku70 mutant cell line.
Tox21 Assay Protocol Summary:
300 DT40 mutant cells in 5 uL/well were dispensed into white, solid-bottom 1536-well plates using a Multidrop Combi (ThermoFisher Scientific, Waltham, MA) dispenser. After the assay plates were incubated at 37 C/5% CO2 for approximately 0.5 hour, 23 nL of compounds dissolved in DMSO, positive controls or DMSO only was transferred into the assay plate by a pintool work station (Kalypsys, San Diego, CA). The assay plates were incubated at 37 C/5% CO2 for 40 hours. After 5 uL per well of CellTiter-Glo reagent was added into each well of the assay plates, the plates were incubated for 30 min at room temperature and the luminescence intensity of the plates was measured using a ViewLux (PerkinElmer, Shelton, CT) plate reader.
On the % scale 0 is the no-effect control and ±100 the full control effect; potency means the concentration at half of the fitted maximal effect.

Compared with `CCC(=O)c1ccc(O)cc1`, `CC(C)c1ccccc1O` is higher in “activity change, negative = cytotoxicity” value: 4.6% for the first, 4.67% for the second.

Compared with `CCCCOC(=O)C(C)OC(=O)CCC` (stereo not given), `CCCCOC(=O)C(=O)OCCCC` is lower in “activity change, negative = cytotoxicity” value: 17.1% for the first, 4.8% for the second.

First: CCN1CN(CC)CN(CC)C1
Second: CCCCC(=O)N(C)C
The “activity change, negative = cytotoxicity” value of the first is lower: -5.7% for the first, 4.62% for the second.

First: CC(C)COC(=O)CC(C(=O)OCC(C)C)S(=O)(=O)O (stereo not given)
Second: CCC(C)(CCC(C)C)C(=O)[O-].CCC(C)(CCC(C)C)C(=O)[O-].[Zn+2] (stereo not given)
The “activity change, negative = cytotoxicity” value of the first is lower: -10.4% for the first, 8.28% for the second.

Compared with `NC(Cc1c[nH]c2ccccc12)C(=O)O` (stereo not given), `CCCCC(CC)COC(=O)c1ccccc1` (stereo not given) is lower in “activity change, negative = cytotoxicity” value: 14.7% for the first, -8.29% for the second.

Compared with `FC(F)(F)c1ccc(Cl)cc1Cl`, `FC(F)(F)/C(=N\OCC1OCCO1)c1ccc(Cl)cc1` is lower in “activity change, negative = cytotoxicity” value: 7.33% for the first, -24.1% for the second.

Compared with `CCCCCCCCCCC`, `CCCCC[Si](OCC)(OCC)OCC` is higher in “activity change, negative = cytotoxicity” value: -13.5% for the first, -0.0738% for the second.

First: Cc1nc([N+](=O)[O-])cn1-c1ccc([N+](=O)[O-])cc1
Second: Cc1c(C(C)C)c(=O)n(-c2ccccc2)n1C
The “activity change, negative = cytotoxicity” value of the first is higher: 1.4% for the first, -2.74% for the second.

Compared with `CCOC(=O)OCC/C(SC(=O)OCC)=C(\C)N(C=O)Cc1cnc(C)nc1N`, `COC(/C=C(\C)CCC=C(C)C)OC` is lower in “activity change, negative = cytotoxicity” value: 2.89% for the first, -25.9% for the second.

First: Cc1ccccc1N1CCN(CCc2nnc3n2CCCC3)CC1
Second: Nc1c(NC/C=C\COc2cc(CN3CCCCC3)ccn2)c(=O)c1=O
The “activity change, negative = cytotoxicity” value of the first is higher: 0.0956% for the first, -11.2% for the second.

Compared with `NS(=O)(=O)c1ccccc1OC(F)(F)F`, `CCN(Cc1cccc(S(=O)(=O)O)c1)c1ccccc1` is lower in “activity change, negative = cytotoxicity” value: 1.59% for the first, -10.4% for the second.

Compared with `CCN(CCC#N)c1ccccc1`, `O=C(c1ccc2c(c1)C(=O)OC2=O)c1ccc2c(c1)C(=O)OC2=O` is lower in “activity change, negative = cytotoxicity” value: 12.8% for the first, 0.0084% for the second.

Going from `C=CCOCC(CO)(COCC=C)COCC=C` to `C=C[Si](C)(C)O[Si](C)(C)C=C`, the “activity change, negative = cytotoxicity” value rises from -18.7% to 9.53%.

Compared with `COc1ccc(N=Nc2cc(C)c(N=Nc3ccc(S(=O)(=O)O)cc3)cc2OC)cc1`, `Cc1ccc(S(=O)(=O)NC(=O)NC2CCCCCCC2)cc1` is higher in “activity change, negative = cytotoxicity” value: -2.54% for the first, 11.7% for the second.

For `O=CN1CCOCC1`, the “activity change, negative = cytotoxicity” value was 4.05%.

Going from `NS(=O)(=O)c1cc2c(cc1Cl)NC(CC1CCCC1)NS2(=O)=O` (stereo not given) to `Nc1ccc(S(=O)(=O)Nc2ccccn2)cc1`, the “activity change, negative = cytotoxicity” value rises from 5.99% [at 30.7 µM] to 10.5% [at 30.7 µM].

With `CC(C)SCc1ccco1` the “activity change, negative = cytotoxicity” value was 8.13% [at 30.7 µM].

First: CCCCCCCCCOCC1CO1 (stereo not given)
Second: OCCCCCCCl
The “activity change, negative = cytotoxicity” value of the first is lower: -6.11% [at 95.1 µM] for the first, 2.02% [at 95.1 µM] for the second.

First: Cc1cc(C)cc([N+](=O)[O-])c1
Second: CC(=O)/C=C/c1ccco1
The “activity change, negative = cytotoxicity” value of the first is lower: 7.46% [at 95.1 µM] for the first, 8.11% [at 95.1 µM] for the second.

For `C1=C\CC/C=C\CC/1`, the “activity change, negative = cytotoxicity” value was 6.77% [at 95.1 µM].

For `O=C(CN1CCN(Cc2ccc3c(c2)OCO3)CC1)N1c2ccccc2Sc2ccccc21`, the Potency was 26.6 µM (active).
In the case of `CCCCCCCC/C=C\CCCCCCCC(=O)OC[C@@H](O)[C@H]1OC[C@H](O)[C@H]1O`, the Potency is reported as “inactive”.
In the case of `OC(CCN1CCCCC1)(c1ccccc1)c1ccccc1`, the Potency is reported as 21.1 µM (active).
